Experiments:
Experiment in all cases: DAPPL (digital affinity profiling via proximity ligation, sequencing); 10 mM Tris-HCl pH 7.5, 50 mM NaCl, 1 mM DTT, 4% glycerol, room temperature, 30 min; GST-TFs on glutathione beads, 16-mer random dsDNA library, 0.1% formaldehyde crosslink after washing; high values mean tight binding
Conditions in all cases: protein: recombinant; tags: N-terminal GST; dsDNA, one strand shown
[1] = molecular target: T1, FLI1 (Homo sapiens, UniProt Q01543 1-452)
T1 sequence: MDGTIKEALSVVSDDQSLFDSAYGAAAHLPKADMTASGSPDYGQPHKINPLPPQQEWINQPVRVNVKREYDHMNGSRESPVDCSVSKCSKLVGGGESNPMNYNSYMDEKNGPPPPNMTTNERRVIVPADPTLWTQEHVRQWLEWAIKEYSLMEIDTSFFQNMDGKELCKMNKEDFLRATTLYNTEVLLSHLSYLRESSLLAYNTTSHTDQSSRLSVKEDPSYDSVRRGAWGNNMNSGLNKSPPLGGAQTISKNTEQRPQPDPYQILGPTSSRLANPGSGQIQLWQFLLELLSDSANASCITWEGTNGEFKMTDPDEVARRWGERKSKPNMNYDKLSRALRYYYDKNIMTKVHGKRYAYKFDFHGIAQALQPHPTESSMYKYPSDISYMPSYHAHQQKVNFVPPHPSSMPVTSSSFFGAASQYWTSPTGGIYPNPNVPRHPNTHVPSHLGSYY
Method in brief: (§1)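 Binding signal is each hexamer's read frequency for a factor divided by its frequency in the tag-only sample. The factors were GST-fused human transcription factors from yeast, captured on glutathione beads, DNA-barcoded and pooled with that sample. Pools were incubated with 200 nmole of a random double-stranded 16-mer DNA library in Tris/NaCl/DTT/glycerol buffer at room temperature for 30 min, then washed, crosslinked with 0.1% formaldehyde, proximity-ligated with BsaI/T4 ligase (1 h, 37 °C), PCR-amplified and sequenced on an Illumina NextSeq500.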

[2] = molecular target: T2, ELK1 (Homo sapiens, UniProt P19419 1-428)
T2 sequence: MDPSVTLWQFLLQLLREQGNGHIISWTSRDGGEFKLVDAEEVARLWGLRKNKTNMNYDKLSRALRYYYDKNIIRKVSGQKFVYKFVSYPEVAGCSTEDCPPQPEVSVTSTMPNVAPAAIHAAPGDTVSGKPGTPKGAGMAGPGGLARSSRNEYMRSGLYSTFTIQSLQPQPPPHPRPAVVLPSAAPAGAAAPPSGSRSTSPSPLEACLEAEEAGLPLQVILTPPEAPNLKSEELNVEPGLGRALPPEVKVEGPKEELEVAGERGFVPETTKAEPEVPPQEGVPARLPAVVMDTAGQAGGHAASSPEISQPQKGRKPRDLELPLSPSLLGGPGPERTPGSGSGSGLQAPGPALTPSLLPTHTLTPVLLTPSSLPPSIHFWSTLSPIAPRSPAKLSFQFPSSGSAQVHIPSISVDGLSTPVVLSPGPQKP
Method in brief: as §1

[3] = molecular target: T3, GABPA (Homo sapiens, UniProt Q06546 1-454)
T3 sequence: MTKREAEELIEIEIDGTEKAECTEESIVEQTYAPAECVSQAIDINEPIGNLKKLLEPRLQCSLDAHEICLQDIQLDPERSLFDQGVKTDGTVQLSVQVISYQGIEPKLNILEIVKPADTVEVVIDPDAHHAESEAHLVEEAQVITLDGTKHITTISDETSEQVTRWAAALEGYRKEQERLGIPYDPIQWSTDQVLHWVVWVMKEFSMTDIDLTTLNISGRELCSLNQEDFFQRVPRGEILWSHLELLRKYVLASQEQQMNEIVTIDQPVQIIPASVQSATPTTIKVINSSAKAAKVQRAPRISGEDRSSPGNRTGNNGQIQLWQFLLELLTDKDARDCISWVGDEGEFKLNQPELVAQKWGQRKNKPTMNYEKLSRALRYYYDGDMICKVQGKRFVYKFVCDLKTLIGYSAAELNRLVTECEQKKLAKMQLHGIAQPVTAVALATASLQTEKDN
Method in brief: as §1

[4] = molecular target: T4, ERG (Homo sapiens, UniProt P11308 1-479)
T4 sequence: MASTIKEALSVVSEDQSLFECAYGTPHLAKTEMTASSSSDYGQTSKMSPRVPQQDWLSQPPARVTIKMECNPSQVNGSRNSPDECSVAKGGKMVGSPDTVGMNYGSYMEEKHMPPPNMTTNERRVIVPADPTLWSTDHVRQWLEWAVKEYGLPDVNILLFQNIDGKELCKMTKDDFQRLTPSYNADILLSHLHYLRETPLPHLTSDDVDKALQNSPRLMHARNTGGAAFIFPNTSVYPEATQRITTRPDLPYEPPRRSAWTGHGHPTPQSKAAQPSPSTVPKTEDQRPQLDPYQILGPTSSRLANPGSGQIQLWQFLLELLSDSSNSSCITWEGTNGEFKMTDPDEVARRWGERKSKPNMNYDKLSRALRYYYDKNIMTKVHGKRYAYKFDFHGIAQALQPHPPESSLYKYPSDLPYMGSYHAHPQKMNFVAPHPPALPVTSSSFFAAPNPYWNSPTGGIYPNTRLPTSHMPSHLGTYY
Method in brief: as §1

[5] = molecular target: ELF1 (Homo sapiens, UniProt P32519 1-619)
Chain of ELF1 (P32519 whole entry): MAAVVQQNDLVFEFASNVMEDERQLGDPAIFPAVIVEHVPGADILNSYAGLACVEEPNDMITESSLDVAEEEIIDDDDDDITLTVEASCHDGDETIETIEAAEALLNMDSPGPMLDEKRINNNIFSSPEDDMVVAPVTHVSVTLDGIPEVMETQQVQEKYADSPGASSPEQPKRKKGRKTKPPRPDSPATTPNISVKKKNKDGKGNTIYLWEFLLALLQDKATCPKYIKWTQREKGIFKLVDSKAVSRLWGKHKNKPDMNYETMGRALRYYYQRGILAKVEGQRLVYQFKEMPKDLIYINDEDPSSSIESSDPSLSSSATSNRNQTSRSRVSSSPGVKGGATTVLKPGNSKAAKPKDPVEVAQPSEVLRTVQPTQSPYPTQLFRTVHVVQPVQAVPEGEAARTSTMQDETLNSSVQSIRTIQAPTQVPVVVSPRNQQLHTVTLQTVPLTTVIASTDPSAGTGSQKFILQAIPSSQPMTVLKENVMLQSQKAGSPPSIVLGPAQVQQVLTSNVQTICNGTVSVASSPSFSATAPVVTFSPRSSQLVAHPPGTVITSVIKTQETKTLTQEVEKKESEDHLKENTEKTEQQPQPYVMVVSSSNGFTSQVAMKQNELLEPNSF
Method in brief: as §1

[6] = molecular target: T5, EHF (Homo sapiens, UniProt Q9NZC4 1-300)
T5 sequence: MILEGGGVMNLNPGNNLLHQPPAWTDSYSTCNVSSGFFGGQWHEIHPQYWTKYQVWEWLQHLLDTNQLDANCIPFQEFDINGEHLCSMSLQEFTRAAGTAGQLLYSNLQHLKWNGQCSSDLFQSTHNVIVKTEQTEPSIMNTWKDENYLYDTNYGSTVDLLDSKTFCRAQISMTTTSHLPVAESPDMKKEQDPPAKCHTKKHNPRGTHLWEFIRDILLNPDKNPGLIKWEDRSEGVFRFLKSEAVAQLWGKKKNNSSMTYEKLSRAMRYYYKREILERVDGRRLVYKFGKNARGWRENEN
Method in brief: as §1

[7] = molecular target: SPI1 (Homo sapiens, UniProt P17947 1-270)
Method in brief: as §1

[8] = molecular target: SPIB (Homo sapiens, UniProt Q01892 1-262)
Chain of SPIB (Q01892 whole entry): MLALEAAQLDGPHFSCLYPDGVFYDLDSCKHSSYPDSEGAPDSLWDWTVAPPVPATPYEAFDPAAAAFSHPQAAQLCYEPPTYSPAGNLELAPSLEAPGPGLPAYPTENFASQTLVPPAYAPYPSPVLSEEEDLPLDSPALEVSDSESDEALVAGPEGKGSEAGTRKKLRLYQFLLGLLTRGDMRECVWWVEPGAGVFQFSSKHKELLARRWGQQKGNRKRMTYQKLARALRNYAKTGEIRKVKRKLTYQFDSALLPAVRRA
Method in brief: as §1

[9] = molecular target: T6, ELK3 (Homo sapiens, UniProt P41970 1-407)
T6 sequence: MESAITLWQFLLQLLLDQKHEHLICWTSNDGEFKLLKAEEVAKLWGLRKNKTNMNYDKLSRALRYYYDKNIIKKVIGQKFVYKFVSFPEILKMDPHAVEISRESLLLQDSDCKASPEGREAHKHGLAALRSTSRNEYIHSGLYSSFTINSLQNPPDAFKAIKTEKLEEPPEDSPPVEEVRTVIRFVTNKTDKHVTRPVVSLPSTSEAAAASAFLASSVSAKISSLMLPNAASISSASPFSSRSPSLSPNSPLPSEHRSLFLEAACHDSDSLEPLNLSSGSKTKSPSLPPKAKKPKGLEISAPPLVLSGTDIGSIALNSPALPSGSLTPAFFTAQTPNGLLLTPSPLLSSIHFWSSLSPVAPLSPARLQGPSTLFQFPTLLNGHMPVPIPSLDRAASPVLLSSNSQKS
Method in brief: as §1

Row | Sequence | binding signal [1] | binding signal [2] | binding signal [3] | binding signal [4] | binding signal [5] | binding signal [6] | binding signal [7] | binding signal [8] | binding signal [9]
1 | AAAGCA | 1.01 fold enrichment (6-mer frequency, TF over GST control) | 1.04 fold enrichment (6-mer frequency, TF over GST control) | 1.15 fold enrichment (6-mer frequency, TF over GST control) | 1.09 fold enrichment (6-mer frequency, TF over GST control) | 1.04 fold enrichment (6-mer frequency, TF over GST control) | 1.02 fold enrichment (6-mer frequency, TF over GST control) | 1.1 fold enrichment (6-mer frequency, TF over GST control) | 1.08 fold enrichment (6-mer frequency, TF over GST control) | 1.05 fold enrichment (6-mer frequency, TF over GST control)
2 | TTTTCG | 1.18 fold enrichment (6-mer frequency, TF over GST control) | 1.28 fold enrichment (6-mer frequency, TF over GST control) | 1.24 fold enrichment (6-mer frequency, TF over GST control) | 1.2 fold enrichment (6-mer frequency, TF over GST control) | 1.22 fold enrichment (6-mer frequency, TF over GST control) | 1.25 fold enrichment (6-mer frequency, TF over GST control) | 1.27 fold enrichment (6-mer frequency, TF over GST control) | 1.16 fold enrichment (6-mer frequency, TF over GST control) | 1.35 fold enrichment (6-mer frequency, TF over GST control)
3 | TATGAA | 1.18 fold enrichment (6-mer frequency, TF over GST control) | 1.17 fold enrichment (6-mer frequency, TF over GST control) | 1.21 fold enrichment (6-mer frequency, TF over GST control) | 1.14 fold enrichment (6-mer frequency, TF over GST control) | 1.18 fold enrichment (6-mer frequency, TF over GST control) | 1.12 fold enrichment (6-mer frequency, TF over GST control) | 1.19 fold enrichment (6-mer frequency, TF over GST control) | 1.17 fold enrichment (6-mer frequency, TF over GST control) | 1.16 fold enrichment (6-mer frequency, TF over GST control)
4 | ATCTAA | 1.21 fold enrichment (6-mer frequency, TF over GST control) | 1.24 fold enrichment (6-mer frequency, TF over GST control) | 1.23 fold enrichment (6-mer frequency, TF over GST control) | 1.17 fold enrichment (6-mer frequency, TF over GST control) | 1.23 fold enrichment (6-mer frequency, TF over GST control) | 1.23 fold enrichment (6-mer frequency, TF over GST control) | 1.13 fold enrichment (6-mer frequency, TF over GST control) | 1.21 fold enrichment (6-mer frequency, TF over GST control) | 1.16 fold enrichment (6-mer frequency, TF over GST control)
5 | TGACCC | 1.34 fold enrichment (6-mer frequency, TF over GST control) | 1.29 fold enrichment (6-mer frequency, TF over GST control) | 1.38 fold enrichment (6-mer frequency, TF over GST control) | 1.4 fold enrichment (6-mer frequency, TF over GST control) | 1.43 fold enrichment (6-mer frequency, TF over GST control) | 1.51 fold enrichment (6-mer frequency, TF over GST control) | 1.26 fold enrichment (6-mer frequency, TF over GST control) | 1.3 fold enrichment (6-mer frequency, TF over GST control) | 1.4 fold enrichment (6-mer frequency, TF over GST control)
6 | CTTCCC | 2.11 fold enrichment (6-mer frequency, TF over GST control) | 2.06 fold enrichment (6-mer frequency, TF over GST control) | 2.07 fold enrichment (6-mer frequency, TF over GST control) | 2.19 fold enrichment (6-mer frequency, TF over GST control) | 2.29 fold enrichment (6-mer frequency, TF over GST control) | 2.4 fold enrichment (6-mer frequency, TF over GST control) | 3.35 fold enrichment (6-mer frequency, TF over GST control) | 2.45 fold enrichment (6-mer frequency, TF over GST control) | 2.08 fold enrichment (6-mer frequency, TF over GST control)
7 | CCCCCT | 1.22 fold enrichment (6-mer frequency, TF over GST control) | 1.26 fold enrichment (6-mer frequency, TF over GST control) | 1.25 fold enrichment (6-mer frequency, TF over GST control) | 1.21 fold enrichment (6-mer frequency, TF over GST control) | 1.33 fold enrichment (6-mer frequency, TF over GST control) | 1.26 fold enrichment (6-mer frequency, TF over GST control) | 1.19 fold enrichment (6-mer frequency, TF over GST control) | 1.24 fold enrichment (6-mer frequency, TF over GST control) | 1.32 fold enrichment (6-mer frequency, TF over GST control)
8 | AATCCT | 1.46 fold enrichment (6-mer frequency, TF over GST control) | 1.31 fold enrichment (6-mer frequency, TF over GST control) | 1.34 fold enrichment (6-mer frequency, TF over GST control) | 1.41 fold enrichment (6-mer frequency, TF over GST control) | 1.36 fold enrichment (6-mer frequency, TF over GST control) | 1.33 fold enrichment (6-mer frequency, TF over GST control) | 1.37 fold enrichment (6-mer frequency, TF over GST control) | 1.38 fold enrichment (6-mer frequency, TF over GST control) | 1.46 fold enrichment (6-mer frequency, TF over GST control)

From paper PMC7862700, “An all-to-all approach to the identification of sequence-specific readers for epigenetic DNA modifications on cytosine”
